Assay results as given in PubChem BioAssay.
Records with an inconclusive call do not appear. Active and inactive are the calls of the source.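 How the source made its calls, unless noted: active means viability increase at or above a cutoff of the median across tested compounds plus 3 SD (cut at about 8.5% in these data, passing the limit was not always enough); inconclusive means some gains above the cutoff, reason not given; inactive means the rest.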

Key:
[1] = S. cerevisiae growth inhibition in permissive medium (OD615), pilot counter-assay for S. cerevisiae lifespan shortening project, permissive growth control (AID 705;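 active means growth inhibition above 25% in both replicates, a cutoff set 3 SD above the mean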); settings: OD615, 24 h, at 10 µM, stronger effect = higher value
[2] = doxorubicin toxicity protection in MRP-1 cells – H69AR cells, CellTiter-Glo, duplicate, MRP-1 activator project, pilot screen (AID 807); settings: H69AR viability with doxorubicin, CellTiter-Glo luminescence; at 10 µM; stronger effect = higher value;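 further: compound pretreatment 18-22 h then 72 h combined with doxorubicin; 0% = doxorubicin alone and 100% = vehicle without doxorubicin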
[3] = viability of HCT116 without oncogenic beta-catenin – human colon tumor cells, pilot screen (AID 823;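 active means cell viability at or below a set limit in both duplicate runs, the limit being the all-compound median minus 4 SD, cut at about 23% in these data, passing the limit was not always enough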;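 further: 0% = wells killed by 20 µM Hyamine and 100% = untreated DMSO cell wells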); settings: HCT116 beta-catenin knockout viability, CellTiter-Glo, 60 h; at 10 µM; stronger effect = lower value
[4] = viability of PTEN-null HCT116 cells – cell-based, HCT116 clonal line, CellTiter-Glo, pilot screen (AID 824;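 active means viability at or below 27.92% in each of two runs, the all-compound median minus 4 SD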;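 further: 0% = 20 µM Hyamine control and 100% = vehicle cell control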); settings: HCT116 PTEN-deleted viability, 60 h, at 10 µM, stronger effect = lower value
[5] = RAM pathway blockade in budding yeast – dse1pr::URA3 reporter, 5-FOA selection, pilot screen (AID 869;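 active means inhibition over a set limit, the all-compound mean plus 3 SD, in both replicate runs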;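 further: 0% = DMSO wells with no growth and 100% = 10 µM 1-NA-PP1 with full growth; RAM network block rescues cells from 5-FOA so hits raise OD615 growth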); settings: S. cerevisiae dse1pr::URA3 5-FOA growth, OD615, 2 d; at 10 µM; stronger effect = higher value; strain carries analog-sensitive mutant Cbk1 kinase
[6] = RAM signaling pathway blockade in yeast – S. cerevisiae, Pdr1DBD-CYC8 efflux-inhibited sensitized strain, primary screen (AID 1298;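 active means RAM network inhibition above 8.4% in each of two replicates, 3 SD over the compound average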;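 further: 0% = DMSO untreated cells without growth and 100% = 10 µM 1-NA-PP1 full growth; higher means more yeast growth rescued from 5-FOA killing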); settings: S. cerevisiae cbk1-as DSE1-URA3 strain, 5-FOA growth OD615, 2 d; at 50 µM; stronger effect = higher value
[7] = S. cerevisiae growth inhibition in restrictive medium, OD615, pilot screen, restrictive growth control, yeast lifespan reduction project (AID 706;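 active means growth inhibition above a set limit, 3 SD over mean compound inhibition, in both replicates, cut at about 43% in these data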;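 further: modified DeaD lifespan yeast strain shifted to restrictive glucose medium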); settings: OD615, 48 h, at 10 µM, stronger effect = higher value
[8] = Her2 expression decrease, cell viability multiplex – SKBR3 breast tumor cells, AlphaScreen, ATP viability, primary screen (AID 461;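 active means Her2 level under about 52% in both replicate screens, with viability over 70% of control, limit read from the data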;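 on Her2 level: lower value means less Her2 protein in the cells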;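 on viability: percent of carrier control wells set as 100% viability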); settings: SKBR3 Her2 protein level, 18-24 h, measured here: SKBR3 viability, ATP luminescence, at 10 µM
[9] = biological target: Receptor tyrosine-protein kinase erbB-2 (Homo sapiens) (UniProt P04626); assay: as above; settings: 18-24 h, at 10 µM, stronger effect = lower value
Sequence of Receptor tyrosine-protein kinase erbB-2 (Homo sapiens) (P04626 whole entry, looked up): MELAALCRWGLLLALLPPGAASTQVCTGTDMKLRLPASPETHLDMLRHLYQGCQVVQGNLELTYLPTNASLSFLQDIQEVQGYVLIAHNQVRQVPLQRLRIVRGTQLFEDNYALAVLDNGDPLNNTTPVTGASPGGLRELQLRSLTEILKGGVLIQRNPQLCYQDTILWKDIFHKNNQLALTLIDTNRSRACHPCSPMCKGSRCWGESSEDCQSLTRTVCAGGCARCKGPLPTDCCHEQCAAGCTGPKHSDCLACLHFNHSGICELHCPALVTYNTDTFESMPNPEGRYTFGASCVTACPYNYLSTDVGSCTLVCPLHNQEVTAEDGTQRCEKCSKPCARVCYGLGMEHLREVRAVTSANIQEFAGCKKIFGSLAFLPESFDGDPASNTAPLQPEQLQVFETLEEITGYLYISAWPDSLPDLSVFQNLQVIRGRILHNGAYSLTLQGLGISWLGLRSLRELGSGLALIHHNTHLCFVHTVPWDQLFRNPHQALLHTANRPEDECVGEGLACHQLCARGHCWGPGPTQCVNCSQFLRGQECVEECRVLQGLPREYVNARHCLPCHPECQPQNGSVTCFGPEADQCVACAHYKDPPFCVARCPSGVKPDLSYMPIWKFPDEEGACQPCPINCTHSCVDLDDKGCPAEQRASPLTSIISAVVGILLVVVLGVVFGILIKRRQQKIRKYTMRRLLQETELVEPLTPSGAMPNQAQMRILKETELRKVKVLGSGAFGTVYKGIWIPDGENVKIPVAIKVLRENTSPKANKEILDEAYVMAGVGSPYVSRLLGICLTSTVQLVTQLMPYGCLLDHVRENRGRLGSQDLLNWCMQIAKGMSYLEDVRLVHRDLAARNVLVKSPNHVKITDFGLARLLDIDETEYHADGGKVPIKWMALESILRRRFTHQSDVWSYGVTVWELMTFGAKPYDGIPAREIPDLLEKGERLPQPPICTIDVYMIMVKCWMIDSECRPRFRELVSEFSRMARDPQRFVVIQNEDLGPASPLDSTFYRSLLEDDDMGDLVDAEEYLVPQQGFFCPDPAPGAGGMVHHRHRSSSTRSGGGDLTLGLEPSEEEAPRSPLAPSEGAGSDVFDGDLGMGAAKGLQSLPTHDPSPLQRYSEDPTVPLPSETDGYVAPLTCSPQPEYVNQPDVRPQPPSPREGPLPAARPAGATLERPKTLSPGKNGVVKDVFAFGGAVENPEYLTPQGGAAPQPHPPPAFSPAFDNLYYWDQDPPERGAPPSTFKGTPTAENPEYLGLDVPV

[10] = reduced viability of SK-BR-3 breast cancer cells – cell-based, 24 h, human, pilot screen (AID 572;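 active means viability at or below 10% of carrier control in both of two separate runs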;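 further: compound exposure lasted between 18 and 24 h rather than exactly 24 h; 100% = carrier-treated control wells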); settings: SK-BR-3 viability, CellTiter-Glo luminescence, at 10 µM, stronger effect = lower value
[11] = HUVEC growth inhibition – cell-based, human, primary screen (AID 575;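 active means viability at or below 30% in both replicate assays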;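 further: 100% = median of untreated cell wells with 0.1% DMSO on each plate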); settings: HUVEC proliferation, CellTiter-Glo luminescence, 72 h; at 10 µM; stronger effect = lower value
[12] = H69AR cell proliferation blockers – human, duplicate replicates, primary screen (AID 580;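 active means viability at or under a set limit in both replicates, limit being median viability minus 3 SD, cut at about 48% in these data, passing the limit was not always enough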;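 further: 100% = mean luminescence of untreated wells and 0% = no signal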); settings: H69AR lung tumor cells viability, ATP luminescence, 72 h; at 10 µM; stronger effect = lower value
[13] = MRP1 drug-resistance reversers in H69AR cells – cell-based, doxorubicin co-treatment, pilot screen (AID 601;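 active means viability loss from added drug above about 55%, and viability with drug at most 40%, in both replicates, limit read from the data, passing the limit was not always enough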); settings: CellTiter-Glo, 72 h, at 10 µM

Oc1c(CN2CCc3ccccc3C2)cc(Cl)c2cccnc12
growth inhibition [1]: 5.68% (inactive)
viability increase [2]: -9.01% (inactive)
viability [3]: 1.27% (active)
viability [4]: 0.66% (active)
inhibition [5]: -1.5% (inactive)
RAM network inhibition [6]: -2.41% (inactive)

CCc1ccc(Cn2nnc(C(=O)NCc3ccccc3OC)c2N)cc1
growth inhibition [7]: 5.92% (inactive)
viability increase [2]: -2.2% (inactive)
viability [3]: 95% (inactive)
viability [4]: 92% (inactive)
inhibition [5]: 1.81% (inactive)
RAM network inhibition [6]: 4.95% (inactive)

COc1ccccc1C(=O)Nc1cc(-c2nn3c(C)nnc3s2)ccc1C
growth inhibition [1]: 12.8% (inactive)
viability increase [2]: -3.73% (inactive)
viability [3]: 114% (inactive)
viability [4]: 97.8% (inactive)
inhibition [5]: 1.22% (inactive)
RAM network inhibition [6]: 4.87% (inactive)

COc1cc(C2CC(=O)N3CN(Cc4ccco4)CSC3=C2C#N)ccc1OCc1ccccc1 (stereo not given)
growth inhibition [1]: 7.01% (inactive)
viability increase [2]: -5.42% (inactive)
viability [3]: 77.8% (inactive)
viability [4]: 83.5% (inactive)
inhibition [5]: 1.65% (inactive)
RAM network inhibition [6]: 2.55% (inactive)

c1cncc(-c2nnc(SCc3cccc4ccccc34)o2)c1
growth inhibition [1]: -6.93% (inactive)
viability increase [2]: -0.01% (inactive)
viability [3]: 103% (inactive)
viability [4]: 91% (inactive)
inhibition [5]: 1.16% (inactive)
RAM network inhibition [6]: 0.49% (inactive)

COc1ccc(OCc2nnc3n2N=C(c2ccc(Br)cc2)CS3)cc1
growth inhibition [1]: 3.29% (inactive)
viability increase [2]: 2.18% (inactive)
viability [3]: 70% (inactive)
viability [4]: 72.2% (inactive)
inhibition [5]: 0.955% (inactive)
RAM network inhibition [6]: 3.18% (inactive)

COc1ccc(Br)cc1C1CC(=O)N2CN(C)CSC2=C1C#N (stereo not given)
growth inhibition [1]: 4.76% (inactive)
viability increase [2]: -4.75% (inactive)
viability [3]: 81.6% (inactive)
viability [4]: 78.3% (inactive)
inhibition [5]: 0.03% (inactive)
RAM network inhibition [6]: 1.82% (inactive)

CCC1(C)Cc2nc3sc(C(=O)O)c(N)c3cc2CO1 (stereo not given)
growth inhibition [1]: -4.39% (inactive)
viability increase [2]: -3.61% (inactive)
viability [3]: 94.2% (inactive)
inhibition [5]: 1.71% (inactive)
RAM network inhibition [6]: 6.29% (inactive)

CCN(CC)C1CC(=O)N(c2cccc(C)c2)C1=O (stereo not given)
growth inhibition [1]: 20% (inactive)
viability increase [2]: -1.11% (inactive)
viability [3]: 105% (inactive)
viability [4]: 101% (inactive)
inhibition [5]: 2.06% (inactive)
RAM network inhibition [6]: -0.69% (inactive)

COc1ccc(OC)c(C2CC(=O)N3CN(c4ccc(C)c(Cl)c4)CSC3=C2C#N)c1 (stereo not given)
growth inhibition [1]: -0.805% (inactive)
viability increase [2]: -3.72% (inactive)
viability [3]: 90.6% (inactive)
viability [4]: 94.4% (inactive)
inhibition [5]: 2.44% (inactive)
RAM network inhibition [6]: 7.86% (inactive)

c1ccc(Cc2nnc3sc(-c4ccco4)nn23)cc1
growth inhibition [7]: 68.7% (active)
viability increase [2]: -5.05% (inactive)
viability [3]: 108% (inactive)
viability [4]: 94.7% (inactive)
inhibition [5]: 1.98% (inactive)
RAM network inhibition [6]: 5.97% (inactive)

Cc1ccc(S(=O)(=O)Nc2nc(C)cc(NCCN)n2)cc1
growth inhibition [7]: -2.19% (inactive)
viability increase [2]: -0.98% (inactive)
viability [3]: 94.3% (inactive)
viability [4]: 88.5% (inactive)
inhibition [5]: 0.48% (inactive)
RAM network inhibition [6]: 2.5% (inactive)

CCOC(=O)c1ccc(NC(=O)CSc2nc3c(c(=O)n2CC)SC(C)C3)cc1 (stereo not given)
growth inhibition [7]: -18.3% (inactive)
viability increase [2]: -3.44% (inactive)
viability [3]: 84% (inactive)
viability [4]: 80.8% (inactive)
inhibition [5]: 0.12% (inactive)
RAM network inhibition [6]: 3.13% (inactive)

CC(=O)NC1(NC(C)=O)CCN(C)C(c2ccccc2)C1C (stereo not given)
growth inhibition [7]: -6.19% (inactive)
viability increase [2]: -2% (inactive)
viability [3]: 98.2% (inactive)
viability [4]: 100% (inactive)
inhibition [5]: 1.46% (inactive)
RAM network inhibition [6]: 1.13% (inactive)

Cc1ccc(OCC(=O)Nc2cc(-c3nn4c(C)nnc4s3)ccc2C)cc1
growth inhibition [1]: 0.12% (inactive)
viability increase [2]: -4.09% (inactive)
viability [3]: 93.7% (inactive)
viability [4]: 88% (inactive)
inhibition [5]: 3.09% (inactive)
RAM network inhibition [6]: 10.7% (inactive)

Clc1ccccc1CSc1nnc(-c2ccccn2)n1Cc1ccco1
growth inhibition [1]: -5.1% (inactive)
viability increase [2]: -5.33% (inactive)
viability [3]: 74.8% (inactive)
viability [4]: 79% (inactive)
inhibition [5]: 1.92% (inactive)
RAM network inhibition [6]: 2.52% (inactive)

Cn1cccc1Cc1nnc(SCC(=O)NC2CCCC2)n1CCc1ccccc1
growth inhibition [1]: -1.71% (inactive)
viability increase [2]: -0.59% (inactive)
viability [3]: 101% (inactive)
viability [4]: 96.8% (inactive)
inhibition [5]: 1.71% (inactive)
RAM network inhibition [6]: 6.53% (inactive)

COC(=O)c1cc(CSc2nc3ccc(C)cc3[nH]2)oc1C
growth inhibition [7]: 4.74% (inactive)
viability increase [2]: -0.15% (inactive)
viability [3]: 46.6% (inactive)
viability [4]: 63.5% (inactive)
inhibition [5]: 0.105% (inactive)
RAM network inhibition [6]: 4.81% (inactive)

C[C@]12C=CC(=O)C=C1CC[C@H]1[C@@H]3C[C@@H](O)[C@](O)(C(=O)CO)[C@@]3(C)C[C@H](O)[C@@]12F
viability [8]: 94%
Her2 level [9]: 110% (inactive)
viability [10]: 94% (inactive)
viability [11]: 101% (inactive)
viability [12]: 106% (inactive)
differential viability (reversal) ([13]; H69AR cells + 2 uM doxorubicin, stronger effect = higher value): -2.81% (inactive)
viability ([13]; H69AR cells + 2 uM doxorubicin, measured here: viability with 2 uM doxorubicin, stronger effect = lower value): 109%
viability ([13]; H69AR cells, compound alone cytotoxicity): 106%
